Data on eight compounds can be found in PubChem BioAssay (NCI).

Molecules are shown by their SMILES. The panel holds about 83,000 compounds, 20% with a hit somewhere; the sample as a whole holds those more often.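 Percent growth is the endpoint: 0 to 100 indicates growth inhibition (40 means 60% inhibition), 0 means no net growth, and negative values indicate cell death.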 Values without a mark were called inactive. Activity calls are given as the source filed them. The calls were made as follows: active = growth percent below 10; inactive = the rest.

Test systems include SK-MEL-2 melanoma; EKVX NSCLC; SN12C renal; TK-10 renal; ACHN renal; CAKI-1 renal; A498 renal; CCRF-CEM leukemia; MOLT-4 leukemia; SR leukemia; RPMI-8226 leukemia; OVCAR-8 ovarian; OVCAR-5 ovarian; OVCAR-4 ovarian; SK-OV-3 ovarian; OVCAR-3 ovarian; HS 578T breast; NCI/ADR-RES ovarian; IGROV1 ovarian.
Common to all, as to assay: NCI-60 one-dose screen, 48 h (100 = growth as untreated, 0 = no growth, -100 = all killed)
What all share (details): 10 µM unless noted

For the compound `Cc1ccc2nc3c(n2c1)C(=O)C(=O)c1ccccc1-3`, the growth in the assay with SK-MEL-2 melanoma was -55.6% (active); in the assay on EKVX NSCLC, -89.6% (active); with SN12C renal it was -71.7% (active); in the assay with TK-10 renal, -62.4% (active); with ACHN renal, -77.1% (active); in the assay with CAKI-1 renal, -83% (active). For the same compound, the growth was -96.4% (active) in the assay with A498 renal; -12.8% (active) in the assay with CCRF-CEM leukemia; -70.8% (active) in the assay with MOLT-4 leukemia; -44.5% (active) in the assay with SR leukemia; -51.9% (active) with RPMI-8226 leukemia; -68.1% (active) in the assay on OVCAR-8 ovarian. Besides, the growth with OVCAR-5 ovarian is -74% (active); in the assay with OVCAR-4 ovarian it was -98.4% (active); in the assay on SK-OV-3 ovarian, -90.9% (active); with OVCAR-3 ovarian, -82.5% (active); with HS 578T breast, -15.6% (active); in the assay on NCI/ADR-RES ovarian, -3.7% (active).

For `COc1cc(/C=C/C(=O)C(C(=O)/C=C/c2ccc(OC(=O)CCNC34CC5CC(CC(C5)C3)C4)c(OC)c2)C(=O)CCNC23CC4CC(CC(C4)C2)C3)ccc1OC(=O)CCNC12CC3CC(CC(C3)C1)C2` (stereo not given), the growth is 7.68% (active) in the assay on SK-MEL-2 melanoma; 19.6% in the assay on EKVX NSCLC; 5.02% (active) with SN12C renal; 44.2% with TK-10 renal; 6.38% (active) in the assay with ACHN renal; 18.6% with CAKI-1 renal. Also, the growth in the assay on A498 renal was 59.3%; in the assay with CCRF-CEM leukemia, -36.4% (active); in the assay with MOLT-4 leukemia it was -20.4% (active); with SR leukemia, -48.6% (active); in the assay with RPMI-8226 leukemia it was -51.6% (active); with OVCAR-8 ovarian, 8.87% (active). The growth in the assay with OVCAR-5 ovarian is 37.8%; with OVCAR-4 ovarian, 25.8%; in the assay on SK-OV-3 ovarian it was 42.8%; in the assay on IGROV1 ovarian it was -33.2% (active); in the assay with OVCAR-3 ovarian it was 14.9%; with HS 578T breast it was 6.55% (active). Besides, in the assay on NCI/ADR-RES ovarian, the growth was 41.7%.

With `CCOc1cc(/C=C/C(=O)CC(=O)/C=C/c2ccc(OC(=O)CNCCN(CC)CC)c(OCC)c2)ccc1OC(=O)CNCCN(CC)CC`, the growth in the assay on SK-MEL-2 melanoma was 4.43% (active); in the assay with EKVX NSCLC, -38.1% (active); in the assay with SN12C renal, -9.33% (active); in the assay on TK-10 renal, 7.64% (active); in the assay with ACHN renal, -88.4% (active); in the assay with CAKI-1 renal, -30.9% (active). The growth is -26.8% (active) with A498 renal; 4.21% (active) with CCRF-CEM leukemia; -23.4% (active) in the assay with MOLT-4 leukemia; -42.1% (active) in the assay on SR leukemia; -52.9% (active) in the assay on RPMI-8226 leukemia; 4.23% (active) in the assay on OVCAR-8 ovarian. Besides, the growth in the assay with OVCAR-4 ovarian was 18.1%; in the assay on SK-OV-3 ovarian it was 32.6%; in the assay with IGROV1 ovarian, -67.7% (active); in the assay on OVCAR-3 ovarian it was 0.276% (active); in the assay on HS 578T breast, 1.48% (active); in the assay on NCI/ADR-RES ovarian, 16.3%.

With `Cn1cc(NC(=O)Nc2cc(C(=O)O)n(C)c2)cc1C(=O)O`, the growth in the assay with SK-MEL-2 melanoma was 97.8%; in the assay on EKVX NSCLC it was 114%; with SN12C renal, 89.6%; with TK-10 renal it was 107%; in the assay on ACHN renal, 104%; with CAKI-1 renal it was 99.3%. Moreover, the growth with A498 renal was 109%; with CCRF-CEM leukemia, 103%; with MOLT-4 leukemia it was 85.9%; in the assay with SR leukemia it was 86.8%; in the assay on RPMI-8226 leukemia, 125%; with OVCAR-8 ovarian it was 94.4%. Besides, the growth is 107% with OVCAR-5 ovarian, 99.8% with OVCAR-4 ovarian, 112% with SK-OV-3 ovarian and 108% in the assay on HS 578T breast.

Regarding `C=CCNC(=O)/C(=C/c1cccc([N+](=O)[O-])c1)NC(=O)c1ccccc1`, the growth in the assay on SK-MEL-2 melanoma is 18.9%; in the assay with EKVX NSCLC, 108%; in the assay with SN12C renal, 103%; in the assay on TK-10 renal, 101%; with ACHN renal, 94%; with CAKI-1 renal it was 90.6%. The growth is 130% in the assay on A498 renal; 90.6% in the assay on CCRF-CEM leukemia; 101% in the assay on MOLT-4 leukemia; 207% in the assay on SR leukemia; 108% in the assay with RPMI-8226 leukemia; 98.7% in the assay on OVCAR-8 ovarian. For the same compound, the growth in the assay with OVCAR-5 ovarian is 101%; with OVCAR-4 ovarian, 99.3%; in the assay on SK-OV-3 ovarian, 99.9%; with OVCAR-3 ovarian, 108%; in the assay with HS 578T breast, 108%; in the assay on NCI/ADR-RES ovarian it was 106%.

In the case of `CN(C)c1ccc(-c2nc3ncc(Br)cc3o2)cc1`, the growth with SK-MEL-2 melanoma was 92.1%; in the assay on EKVX NSCLC, 78.4%; in the assay with SN12C renal it was 98.2%; with TK-10 renal it was 140%; with ACHN renal it was 99.9%; in the assay on CAKI-1 renal, 109%. Besides, the growth in the assay on A498 renal is 79.8%; with CCRF-CEM leukemia, 77.1%; with MOLT-4 leukemia, 81%; with SR leukemia, 94.4%; with RPMI-8226 leukemia, 74%; with OVCAR-8 ovarian, 99.6%. The growth is 100% in the assay on OVCAR-5 ovarian; 113% in the assay on OVCAR-4 ovarian; 94.8% in the assay on SK-OV-3 ovarian; 17% with IGROV1 ovarian; 112% with OVCAR-3 ovarian; 97.2% in the assay on HS 578T breast. Moreover, the growth in the assay on NCI/ADR-RES ovarian is 88.4%.

Take `COc1cc(/C=C\C(C)=N\Nc2ccccc2)ccc1O`: the growth with SK-MEL-2 melanoma is 92.5%; in the assay on EKVX NSCLC, 94.1%; in the assay on SN12C renal, 92.6%; in the assay on TK-10 renal, 94.5%; in the assay on ACHN renal it was 97.6%; in the assay with CAKI-1 renal it was 82.3%. In addition, the growth was 110% with A498 renal; 30.7% with CCRF-CEM leukemia; 70.9% in the assay on MOLT-4 leukemia; 39.3% in the assay on SR leukemia; 76.3% with RPMI-8226 leukemia; 90.5% with OVCAR-8 ovarian. For the same compound, the growth with OVCAR-5 ovarian was 84.7%; with OVCAR-4 ovarian, 85.6%; in the assay on SK-OV-3 ovarian, 121%; in the assay with IGROV1 ovarian, 96%; in the assay with OVCAR-3 ovarian, 89.2%; in the assay with HS 578T breast, 92.1%. Besides, in the assay with NCI/ADR-RES ovarian, the growth was 77.4%.

`COc1cc(/C=C/C(=O)c2c(C)n([O-])c3ccccc3[n+]2=O)cc(OC)c1OC`: the growth in the assay with SK-MEL-2 melanoma was 36.8%; in the assay with EKVX NSCLC it was 35.5%; in the assay with SN12C renal it was 54.6%; in the assay with TK-10 renal, 87.9%; in the assay with ACHN renal, 76.6%; in the assay with CAKI-1 renal, 26.3%. For the same compound, the growth is 69.7% with A498 renal; -51.2% (active) in the assay with CCRF-CEM leukemia; -64.5% (active) with MOLT-4 leukemia; 9.32% (active) in the assay on RPMI-8226 leukemia; 30.6% in the assay with OVCAR-8 ovarian; 80.6% in the assay on OVCAR-5 ovarian. Moreover, the growth was 46.9% in the assay on OVCAR-4 ovarian; 58.3% in the assay on SK-OV-3 ovarian; -15.8% (active) in the assay on IGROV1 ovarian; 59.2% with OVCAR-3 ovarian; 43.2% with HS 578T breast; 43.4% in the assay with NCI/ADR-RES ovarian.
